Sampled rows, rich in hits. Any-hit rate of the full collection: about 19%.
KB-3-1 tox: kills parental KB-3-1 adenocarcinoma cells; actives 1.4% (n = 400,000); AID 1347075; KB-3-1 viability, CellTiter-Glo ATP luminescence, 72 h; Potency, µM (titrated, usually from 46.1 µM), hits mostly cytotoxic; note: nearly all actives have a fitted effect of over 60% in size
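72 h, 37 °C compound treatment of KB-3-1 parental cells; CellTiter-Glo added, 10 min, luminescence read. Data corrected against DMSO-only plates and normalized before curve fitting.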
DT40 TDP1 CPT: DT40-hTDP1 cell growth loss with CPT; chicken DT40 Tdp1-/-;hTDP1 cells + 20 nM CPT, ATP luminescence, 48 h; Potency, µM (highest dose often 46.2 µM), for the others: at the highest dose activity change, negative = growth inhibition, most hits filed as inhibitors; actives 12% (n = 420,000); note: nearly all actives have a fitted effect of over 55% in size
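Chicken DT40 Tdp1-/- cells stably complemented with human TDP1 were seeded at 400 cells/well in medium containing 20 nM camptothecin, exposed to pin-transferred compounds, and grown at 37 °C for at least 48 hr. Viability was read as ATP luminescence.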
TDP1 cell noCPT: qHTS for Inhibitors of human tyrosyl-DNA phosphodiesterase 1 (TDP1): qHTS in cells in absence of CPT. Potency, µM (series often up to 46.2 µM), inactives show at the top dose activity change, negative = growth inhibition, most hits filed as inhibitors. AID 686978, 2013. DT40 Tdp1-/- hTDP1 cells, no CPT, ATP luminescence, 48 h. actives 15% (n = 420,000); note: nearly all actives have a fitted effect of over 55% in size
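Cells were dispensed at 400 per well, compounds added by pin tool, plates incubated ≥48 hr at 37 °C, then CellTiter-Glo added for 30 min at room temperature before luminescence reading. Line: DT40 Tdp1-/- complemented with hTDP1; camptothecin omitted.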
HT1080 IDH1KD tx: HT-1080 IDH1 knockdown cell toxicity (counter line) | Potency, µM (top dose mostly 46.1 µM), without a hit: top-dose activity, negative = toxicity, hits mostly cytotoxic | HT-1080 IDH1 knockdown viability, ATP luminescence, 48 h | actives 2% (n = 360,000) | AID 686971;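 note: 0% = DMSO wells and -100% = cell-free medium wells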
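Knockdown cells (IDH1KD HT-1080) received compounds 2 h after plating at 750 cells/well and were kept 48 h at 37 °C in 5% FBS RPMI. A CellTiter-Glo luminescence read gave % activity for curve fitting.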
KB-V1 MDR tox: KB-V1 MDR subline cytotoxicity; KB-V1 MDR cells viability, CellTiter-Glo, 72 h; Potency, µM (highest dose often 46.1 µM), usual class: cytotoxic; actives 3.4% (n = 400,000); note: nearly all actives have a fitted effect of over 60% in size
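Compound-treated KB-V1 multidrug-resistant cells, 72 h, 37 degrees C; viability by CellTiter-Glo. Fitted qHTS curves give the values.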
HT1080NT lethal: kills 2HG-producing HT-1080-NT fibrosarcoma cells. HT-1080-NT fibrosarcoma viability, CellTiter-Glo ATP luminescence, 48 h. Potency, µM (titrated, usually from 46.1 µM), without a hit: top-dose activity, negative = less viability, hits mostly cytotoxic. actives 1.6% (n = 360,000);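 note: NT is the 2HG producing partner of a matched IDH1 knockdown line; 0% = DMSO-treated cells and -100% = media-only wells without cells; nearly all actives have a fitted effect of over 55% in size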
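HT-1080-NT fibrosarcoma cells (2HG-overproducing), 750 cells/well in RPMI with 5% FBS, dosed after 2 h and incubated 48 h at 37C. CellTiter-Glo luminescence normalized to DMSO and no-cell wells; concentration-response curves fitted and classed.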
Numbers without * were called inactive; i = inactive; ? = inconclusive; / = no result given; ! = repeats disagree; [ ] = dose if it differs, or a comment. Calls come from the whole dose curve; as a rule, active = well fitted curve in the direction sought with a large enough effect; inconclusive = small, poorly fitted or top-dose-only effect, or another doubt; inactive = no such curve, though single readings can be large; an effect the other way counts as inactive or inconclusive. Unless noted, % is set by controls: 0 for no effect and ±100 for the full control effect; potency is the fitted concentration of half-maximal effect.

SMILES	KB-3-1 tox	DT40 TDP1 CPT	TDP1 cell noCPT	HT1080 IDH1KD tx	KB-V1 MDR tox	HT1080NT lethal
Cc1cc(C)n2nc(SCc3nnc(-c4ccccc4Br)o3)nc2n1	i	-2%	?	4%	13µM*	0%
COc1ccc(OCc2n(CC(=O)OC3CC(C)CCC3C(C)C)c3ccccc3[n+]2C)cc1 (stereo not given)	13µM*	3.3µM*	2.3µM*	5.8µM*	?	5.8µM*
O=C(NCC(=O)N(Cc1ccco1)C(C(=O)NC1CCCCC1)c1ccncc1)c1cccs1 (stereo not given)	i	14%	-24%	6%	i	1%
Cc1ccc(-n2ncc(C(=O)NCc3cccs3)c2C2CCN(C(=O)OC(C)(C)C)CC2)cc1	i	23µM*	?	/	i	/
C#CCOCCOCCOCCNc1nc(N2CCN(C(=O)[C@H]([C@@H](C)CC)n3cc([C@@H](N)Cc4ccc(O)cc4)nn3)CC2)nc(N2CCN(C(=O)[C@H](Cc3cc4ccccc4[nH]3)n3cc([C@@H](N)CC(C)C)nn3)CC2)n1	i	23µM*	?	5%	i	6%
O=C(CCN1C(=O)/C(=C/c2ccccc2Cl)SC1=S)N1CCCC1	?	9.2µM*	6.5µM*	?	?	?
CCOC(=O)C1=C(COC(=O)/C=C/c2ccc(OCC)c(OC)c2)NC(=O)NC1C (stereo not given)	i	-5%	?	-15%	i	-11%
CCn1c(Cl)c(C=O)s/c1=N\S(=O)(=O)c1ccccc1	?	0.82µM*	0.37µM*	8.2µM*	?	13µM*
CCOc1ccc(Br)cc1C1=CC(=O)C[C@H](c2ccc(OC)cc2)C1	5.8µM*	4.6µM*	2.9µM*	5.8µM*	16µM*	?
COc1ccc(N(CC(=O)NCCSCc2ccccc2C)S(=O)(=O)c2ccccc2)cc1	?	16µM*	16µM*	?	15µM*	?
Cc1ccc(NC(=O)C(OC(=O)c2cc(C)oc2C)c2ccccc2)cc1 (stereo not given)	i	-2%	?	6%	?	2%
COc1ccc(N(CC(=O)NCC(C)C)S(=O)(=O)c2ccccc2)cc1	i	-17%	-14%	-5%	?	-4%
COC1OC2COC(c3ccccc3)OC2C(OC(C)=O)C1OC(C)=O (stereo not given)	i	0%	4%	?	i	18%
CCCCN(C(=O)c1ccc([N+](=O)[O-])o1)c1c(N)n(CCCC)c(=O)[nH]c1=O	i	?	-17%	3%	i	-1%
CCCn1c(N)c(N(CCOC)C(=O)c2ccccc2F)c(=O)[nH]c1=O	i	12%	-4%	22%	i	27%
Cc1ccc2nc(-c3ccc(NC(=O)CSc4nccc(=O)[nH]4)cc3)sc2c1	i	1%	6%	-20%	i	-7%
Cc1ccc(C)c(OCC(=O)N(Cc2nnc(-c3ccccc3Cl)o2)C2CC2)c1	i	?	?	-3%	i	1%
COC(=O)c1cn(CCOc2ccccc2F)c2ccccc12	i	-27%	-8%	-12%	i	-2%
COc1ccc(/C=C/C=C2\N=C(SC)SC2=O)cc1	i	23µM*	29µM*	25%	?	16%
Cc1ccccc1C(=O)c1c[nH]c(C(=O)N2CCN(c3ccccc3F)CC2)c1	i	18µM*	15µM*	?	i	-25%
CCOc1cc(NS(=O)(=O)c2ccccc2)c(OCC)cc1NC(=O)c1ccco1	i	?	26µM*	-4%	15µM*	2%
CCC(=O)C1=C(c2ccc(C)cc2)N(C(=O)CC)n2c(nnc2C2CCCCC2)S1	/	?	26µM*	/	/	/
C[C@]12c3[nH]c4ccc(Cl)cc4c3CCN1C(=O)[C@@H](CC(=O)NCCN1CCOCC1)C[C@@H]2C(=O)N1CCCCC1	i	?	16µM*	?	i	-1%
COc1cc(C(=O)NCCC(c2ccccc2)c2ccccc2)cc(OC)c1OC	i	?	?	-4%	i	-24%
CCC(C)NC(=O)CSc1nnc(-c2ccncc2)n1-c1ccc(OC)cc1 (stereo not given)	i	-4%	-3%	11%	i	13%
SMILES	KB-3-1 tox	DT40 TDP1 CPT	TDP1 cell noCPT	HT1080 IDH1KD tx	KB-V1 MDR tox	HT1080NT lethal
CCCOc1ccc(CCc2n[nH]c(=S)n2-c2ccccc2)cc1	i	?	16µM*	-19%	i	-3%
CC(C)(C)C(=O)CNS(=O)(=O)c1ccc(S(=O)(=O)NC2CC2)cc1	i	-2%	2%	12%	i	0%
Cc1ccc[n+](CC(=O)Nc2ccc([N+](=O)[O-])cc2)c1	i	10µM*	21µM*	16µM*	i	-14%
COc1cccc(OC)c1-c1nn2c(-c3ccccc3Cl)nnc2s1	i	0%	-23%	-9%	9.2µM*	-2%
Cn1c(CNC(=O)CSc2n[nH]c(-c3ccccc3)n2)nc2ccccc21	i	8%	-1%	/	i	/
N#Cc1cccc(S(=O)(=O)N2CCN(c3ccnc4cc(Cl)ccc34)CC2)c1	i	12µM*	12µM*	-14%	i	-14%
Cc1cccc(NC(=O)NNC(=O)c2cc(-c3ccccc3Cl)nc3ccccc23)c1	i	?	?	?	i	?
N[C@@H](Cc1cnc[nH]1)C(=O)Nc1ccc2ccccc2c1	i	18%	-8%	2%	i	4%
COc1ccc(CN(CCCN2CCOCC2)C(=O)Nc2ccccc2)cc1OC	i	-5%	-10%	1%	7.3µM*	12%
CCCCC(=O)OCc1cc(=O)n2nc(C3CCCCC3)sc2n1	i	-10%	-4%	/	i	/
CC(=O)Nc1ccc(SCC(=O)N(C)CC(=O)Nc2ccccc2Cl)cc1	i	-21%	?	9%	i	-2%
CCOc1ccc(NC(=O)Cn2cc(C(=O)c3cccs3)c3ccccc32)cc1	i	?	?	/	i	/
COc1ccc(C2C(C#N)=C(SCC(=O)Nc3ccc(C)cc3)NC3=C2C(=O)CC(C)(C)C3)cc1 (stereo not given)	?	23µM*	16µM*	-1%	?	0%
COc1ccc(CCN(C(=O)C(F)(F)F)C(C(=O)NC2CCCCC2)c2ccc(C)s2)cc1 (stereo not given)	i	3.3µM*	2.8µM*	14%	i	1%

Screens as filed in PubChem BioAssay.
